Measurements reported in ChEMBL document CHEMBL1961873, “Compounds: GSK PKIS; Assays: Nanosyn kinase panel” (2012).

Legend:
[1] = biological target: Protein kinase C gamma type (Homo sapiens) (UniProt P05129); details: at 1 µM;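 note: each value is an averaged percent inhibition of the enzyme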
[2] = biological target: T1, Protein kinase C iota type (Homo sapiens) (UniProt P41743); details: at 0.1 µM
T1 sequence (whole entry): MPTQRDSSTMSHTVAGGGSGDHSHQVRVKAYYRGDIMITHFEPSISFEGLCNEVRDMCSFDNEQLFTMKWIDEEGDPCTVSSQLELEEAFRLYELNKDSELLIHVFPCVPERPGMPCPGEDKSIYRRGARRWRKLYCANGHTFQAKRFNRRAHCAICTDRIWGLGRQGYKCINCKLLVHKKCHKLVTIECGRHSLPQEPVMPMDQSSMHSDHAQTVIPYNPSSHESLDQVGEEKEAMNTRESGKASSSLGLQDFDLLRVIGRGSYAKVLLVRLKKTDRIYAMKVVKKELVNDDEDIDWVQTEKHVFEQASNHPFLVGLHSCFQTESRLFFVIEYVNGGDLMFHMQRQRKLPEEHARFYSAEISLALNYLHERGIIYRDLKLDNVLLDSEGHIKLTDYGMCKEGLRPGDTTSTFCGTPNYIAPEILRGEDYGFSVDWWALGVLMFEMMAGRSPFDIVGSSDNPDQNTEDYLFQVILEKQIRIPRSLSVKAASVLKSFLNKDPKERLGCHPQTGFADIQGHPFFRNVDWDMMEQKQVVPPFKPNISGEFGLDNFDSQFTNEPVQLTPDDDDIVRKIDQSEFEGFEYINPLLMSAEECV

[3] = biological target: T1, Protein kinase C iota type (Homo sapiens); details: at 1 µM
[4] = biological target: Protein kinase C theta type (Homo sapiens) (UniProt Q04759); details: at 0.1 µM
Sequence of Protein kinase C theta type (Homo sapiens) (Q04759 whole entry, looked up): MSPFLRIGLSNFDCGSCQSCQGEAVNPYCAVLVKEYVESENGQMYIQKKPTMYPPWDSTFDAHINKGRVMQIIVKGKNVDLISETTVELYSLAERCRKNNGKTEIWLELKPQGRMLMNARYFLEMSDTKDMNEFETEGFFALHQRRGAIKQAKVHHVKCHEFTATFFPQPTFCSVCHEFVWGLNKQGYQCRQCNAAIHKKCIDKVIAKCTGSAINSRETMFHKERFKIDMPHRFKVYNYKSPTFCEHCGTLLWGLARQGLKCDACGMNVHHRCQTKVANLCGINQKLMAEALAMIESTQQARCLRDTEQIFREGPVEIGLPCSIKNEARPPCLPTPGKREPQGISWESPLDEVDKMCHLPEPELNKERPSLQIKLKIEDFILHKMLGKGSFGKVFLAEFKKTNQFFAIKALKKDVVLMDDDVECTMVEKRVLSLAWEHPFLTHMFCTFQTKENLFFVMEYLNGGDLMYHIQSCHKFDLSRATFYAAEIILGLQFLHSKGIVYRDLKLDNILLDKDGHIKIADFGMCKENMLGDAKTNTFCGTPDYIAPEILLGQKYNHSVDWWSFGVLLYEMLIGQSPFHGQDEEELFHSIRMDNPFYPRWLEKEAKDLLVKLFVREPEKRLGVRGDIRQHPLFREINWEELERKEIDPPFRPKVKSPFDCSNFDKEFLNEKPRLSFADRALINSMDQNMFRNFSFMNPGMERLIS

[5] = biological target: Protein kinase C theta type (Homo sapiens) (UniProt Q04759); details: at 1 µM
[6] = biological target: Protein kinase C beta type (Homo sapiens) (UniProt P05771); details: at 0.1 µM
Sequence of Protein kinase C beta type (Homo sapiens) (P05771 2-671 limits assumed): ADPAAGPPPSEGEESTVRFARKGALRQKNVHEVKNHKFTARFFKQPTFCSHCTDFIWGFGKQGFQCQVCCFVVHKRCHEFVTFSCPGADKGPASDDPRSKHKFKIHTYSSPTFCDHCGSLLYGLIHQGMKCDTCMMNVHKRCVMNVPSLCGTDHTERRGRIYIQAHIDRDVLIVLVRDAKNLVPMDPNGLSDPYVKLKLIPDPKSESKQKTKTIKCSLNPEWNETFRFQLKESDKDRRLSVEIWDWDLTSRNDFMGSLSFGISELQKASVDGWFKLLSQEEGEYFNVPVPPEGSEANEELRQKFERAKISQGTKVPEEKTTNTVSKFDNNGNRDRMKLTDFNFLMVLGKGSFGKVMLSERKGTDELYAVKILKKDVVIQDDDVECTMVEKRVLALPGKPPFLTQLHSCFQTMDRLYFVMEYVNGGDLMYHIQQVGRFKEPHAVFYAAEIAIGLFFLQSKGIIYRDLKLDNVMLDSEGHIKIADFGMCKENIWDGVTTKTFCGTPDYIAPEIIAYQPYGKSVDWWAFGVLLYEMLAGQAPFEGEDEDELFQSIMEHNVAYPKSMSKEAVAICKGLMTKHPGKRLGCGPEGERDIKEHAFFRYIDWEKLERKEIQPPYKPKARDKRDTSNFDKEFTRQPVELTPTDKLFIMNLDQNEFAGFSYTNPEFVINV

[7] = biological target: Protein kinase C beta type (Homo sapiens) (UniProt P05771); details: at 1 µM
[8] = biological target: T2, Serine/threonine-protein kinase D1 (Homo sapiens) (UniProt Q15139); details: at 0.1 µM
T2 sequence (whole entry): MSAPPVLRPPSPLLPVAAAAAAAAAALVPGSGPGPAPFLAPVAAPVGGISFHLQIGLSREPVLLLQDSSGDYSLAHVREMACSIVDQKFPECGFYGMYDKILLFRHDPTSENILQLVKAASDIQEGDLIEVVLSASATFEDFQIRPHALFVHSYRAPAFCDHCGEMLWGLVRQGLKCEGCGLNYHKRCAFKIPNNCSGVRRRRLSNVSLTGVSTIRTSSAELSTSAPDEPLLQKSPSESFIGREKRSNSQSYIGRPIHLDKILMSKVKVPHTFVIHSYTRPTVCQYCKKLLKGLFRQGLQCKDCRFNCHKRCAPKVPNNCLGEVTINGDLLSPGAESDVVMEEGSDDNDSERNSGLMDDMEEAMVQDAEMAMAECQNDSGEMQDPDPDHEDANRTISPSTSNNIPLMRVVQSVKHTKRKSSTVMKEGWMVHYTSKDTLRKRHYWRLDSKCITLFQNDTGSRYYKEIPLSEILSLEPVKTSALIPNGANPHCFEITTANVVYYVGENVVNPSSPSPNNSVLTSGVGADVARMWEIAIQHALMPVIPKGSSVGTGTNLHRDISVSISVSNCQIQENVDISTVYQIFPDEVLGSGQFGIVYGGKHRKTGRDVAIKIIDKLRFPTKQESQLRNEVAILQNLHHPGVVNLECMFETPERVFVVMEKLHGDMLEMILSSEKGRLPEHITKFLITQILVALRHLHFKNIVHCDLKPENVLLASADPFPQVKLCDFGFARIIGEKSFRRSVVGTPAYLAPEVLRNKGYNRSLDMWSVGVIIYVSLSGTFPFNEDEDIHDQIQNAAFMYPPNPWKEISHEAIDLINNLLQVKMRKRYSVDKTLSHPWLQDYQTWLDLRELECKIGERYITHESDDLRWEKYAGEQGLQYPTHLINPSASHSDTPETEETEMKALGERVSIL

[9] = biological target: T2, Serine/threonine-protein kinase D1 (Homo sapiens); details: at 1 µM
[10] = biological target: T3, Serine/threonine-protein kinase D2 (Homo sapiens) (UniProt Q9BZL6); details: at 0.1 µM;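 note: reported percent inhibition values are means, part of the GSK PKIS kinase panel screen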
T3 sequence (whole entry): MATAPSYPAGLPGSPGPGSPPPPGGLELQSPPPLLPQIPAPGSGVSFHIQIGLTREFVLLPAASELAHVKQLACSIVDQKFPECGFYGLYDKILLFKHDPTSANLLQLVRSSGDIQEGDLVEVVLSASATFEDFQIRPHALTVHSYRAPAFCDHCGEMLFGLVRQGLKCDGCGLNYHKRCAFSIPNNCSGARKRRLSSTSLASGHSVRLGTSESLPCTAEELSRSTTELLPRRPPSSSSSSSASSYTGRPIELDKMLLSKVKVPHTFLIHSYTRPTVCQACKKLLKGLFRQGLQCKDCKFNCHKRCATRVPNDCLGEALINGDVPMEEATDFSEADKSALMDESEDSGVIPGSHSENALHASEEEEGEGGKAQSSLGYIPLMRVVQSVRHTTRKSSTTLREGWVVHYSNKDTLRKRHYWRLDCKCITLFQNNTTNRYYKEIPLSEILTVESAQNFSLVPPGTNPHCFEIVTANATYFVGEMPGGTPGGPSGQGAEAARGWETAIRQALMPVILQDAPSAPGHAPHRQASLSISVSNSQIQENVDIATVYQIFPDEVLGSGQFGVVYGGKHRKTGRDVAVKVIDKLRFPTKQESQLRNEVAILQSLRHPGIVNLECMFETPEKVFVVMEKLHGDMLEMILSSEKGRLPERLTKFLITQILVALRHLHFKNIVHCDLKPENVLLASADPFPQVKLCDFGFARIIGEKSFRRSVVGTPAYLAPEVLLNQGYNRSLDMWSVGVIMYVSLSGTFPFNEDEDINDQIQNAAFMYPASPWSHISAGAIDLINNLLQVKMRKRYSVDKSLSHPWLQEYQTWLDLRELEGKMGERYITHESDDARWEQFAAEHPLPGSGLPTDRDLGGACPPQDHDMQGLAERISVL

CC(=O)Nc1cccc(C#Cc2cncnc2Nc2ccc(OCc3cccc(F)c3)c(Cl)c2)n1
inhibition [1]: 1.63% | inhibition [2]: 0.57% | inhibition [3]: -0.05% | inhibition [4]: 1.96% | inhibition [5]: 3.96% | inhibition [6]: 2.66% | inhibition [7]: 2.15% | inhibition [8]: -0.03% | inhibition [9]: -2.44% | inhibition [10]: -1.45%

COc1cc(C)c(NC(=O)CN(C)C)cc1Nc1nc(Nc2cccc(F)c2C(N)=O)c2cc[nH]c2n1
inhibition [1]: 8.9% | inhibition [2]: -0.31% | inhibition [3]: 1.29% | inhibition [4]: 0.13% | inhibition [5]: 0.13% | inhibition [6]: 0.38% | inhibition [7]: 0.55% | inhibition [8]: 2.21% | inhibition [9]: 18.1% | inhibition [10]: 3.43%

O=C1Nc2ccc(C(=O)c3ccco3)cc2C1=Cc1cc(Cl)c(O)c(Cl)c1
inhibition [1]: 6.26% | inhibition [2]: 4.4% | inhibition [3]: -0.01% | inhibition [4]: 2.45% | inhibition [5]: 7.59% | inhibition [6]: 1.83% | inhibition [7]: 3.01% | inhibition [8]: 2.76% | inhibition [9]: 6.32% | inhibition [10]: 2.72%

CS(=O)(=O)CCN(CC#N)Cc1ccc(-c2ccc3ncnc(Nc4ccc(OCc5cccc(F)c5)c(Cl)c4)c3c2)o1
inhibition [1]: -0.45% | inhibition [2]: 1.19% | inhibition [3]: 0.81% | inhibition [4]: 0.98% | inhibition [5]: 0.92% | inhibition [6]: 0.59% | inhibition [7]: 0.66% | inhibition [8]: -2.21% | inhibition [9]: -3.04% | inhibition [10]: -2.89%

Cc1cc(O)cc(C)c1/C=C/c1cncc(-c2nn[nH]n2)c1
inhibition [1]: 3.79% | inhibition [2]: 2.14% | inhibition [3]: 2.11% | inhibition [4]: 2.61% | inhibition [5]: 3.08% | inhibition [6]: 1.15% | inhibition [7]: 4.04% | inhibition [8]: 1.38% | inhibition [9]: 4.65% | inhibition [10]: 2.35%

O=C(Nc1n[nH]c2nc(-c3ccco3)c(Br)cc12)C1CC1
inhibition [1]: 3.32% | inhibition [2]: 0.86% | inhibition [3]: 2.37% | inhibition [4]: 1.29% | inhibition [5]: 0.79% | inhibition [6]: 0.69% | inhibition [7]: 1.19% | inhibition [8]: 2.8% | inhibition [9]: 5.78% | inhibition [10]: 3%

Cc1ccc(NC(=O)c2ccnc(N3CCCC3)c2)cc1-c1ccc(C(=O)NCC2CC2)cc1
inhibition [1]: 2.77% | inhibition [2]: 2.01% | inhibition [3]: 3.68% | inhibition [4]: 1.28% | inhibition [5]: 3.17% | inhibition [6]: 1.24% | inhibition [7]: 2.94% | inhibition [8]: 3.07% | inhibition [9]: 9.98% | inhibition [10]: 2.95%

CN(C)c1cc2c(Nc3ccc4nc(Cc5ccccc5)[nH]c4c3)ncnc2cn1
inhibition [1]: 4.36% | inhibition [2]: 2.13% | inhibition [3]: 2.77% | inhibition [4]: 2.25% | inhibition [5]: 4.22% | inhibition [6]: 1.18% | inhibition [7]: 3.96% | inhibition [8]: 4.29% | inhibition [9]: 6.67% | inhibition [10]: 5.21%

COC(=O)Nc1nc2cc(Oc3ccc(NC(=O)Nc4cccc(C(=O)O)c4)cc3)ccc2[nH]1
inhibition [1]: -0.24% | inhibition [2]: 0.47% | inhibition [3]: -1.28% | inhibition [4]: 0.18% | inhibition [5]: 2.02% | inhibition [6]: -0.5% | inhibition [7]: 0.44% | inhibition [8]: -1.35% | inhibition [9]: -1.96% | inhibition [10]: -3.05%

O=C1NC(=O)C(c2ccccc2Cl)=C1Nc1cccc(O)c1
inhibition [1]: 1.06% | inhibition [2]: 1.73% | inhibition [3]: 3.13% | inhibition [4]: 1.38% | inhibition [5]: 3.85% | inhibition [6]: 2.15% | inhibition [7]: 14.5% | inhibition [8]: 2.34% | inhibition [9]: 4.55% | inhibition [10]: 1.91%

N#Cc1c(NC(=O)c2cccc3ccccc23)sc2c1CCCC2
inhibition [1]: 0.67% | inhibition [2]: 1.98% | inhibition [3]: 2.38% | inhibition [4]: 1.69% | inhibition [5]: 0.74% | inhibition [6]: 2.18% | inhibition [7]: 2.04% | inhibition [8]: 4.23% | inhibition [9]: 4.24% | inhibition [10]: 2.17%

CCn1c(-c2nonc2N)nc2ccncc21
inhibition [1]: 4.26% | inhibition [2]: 0.76% | inhibition [3]: 1.92% | inhibition [4]: -0.28% | inhibition [5]: 0% | inhibition [6]: -0.19% | inhibition [7]: 0.57% | inhibition [8]: 1.02% | inhibition [9]: 3.26% | inhibition [10]: 1.34%

CCn1c(-c2nonc2N)nc2cnc(Oc3cccc(NC(=O)c4ccc(OCCN5CCOCC5)cc4)c3)cc21
inhibition [1]: 55% | inhibition [2]: 23.4% | inhibition [3]: 64.9% | inhibition [4]: 20% | inhibition [5]: 67.4% | inhibition [6]: 11.6% | inhibition [7]: 42.4% | inhibition [8]: 2.46% | inhibition [9]: 3.36% | inhibition [10]: 3.04%

CCCN1CCC=C(c2ccc(Nc3nc(Nc4ccccc4C(N)=O)c4cc[nH]c4n3)c(C)c2)C1
inhibition [1]: 9.77% | inhibition [2]: 0.1% | inhibition [3]: 1.27% | inhibition [4]: 2.34% | inhibition [5]: 3.28% | inhibition [6]: 1.44% | inhibition [7]: 3.5% | inhibition [8]: 33.8% | inhibition [9]: 71.3% | inhibition [10]: 25.1%

CCN1CCC(CC(=O)Nc2n[nH]c3nc(-c4cccs4)c(Br)cc23)CC1
inhibition [1]: 1.17% | inhibition [2]: -1.06% | inhibition [3]: -1% | inhibition [4]: -1.26% | inhibition [5]: -0.68% | inhibition [6]: -1.4% | inhibition [7]: 2.84% | inhibition [8]: -1.83% | inhibition [9]: -1.4% | inhibition [10]: -2.1%

CS(=O)(=O)CCNCc1nc(-c2ccc3ncnc(Nc4ccc(F)c(Cl)c4)c3c2)cs1
inhibition [1]: 0.73% | inhibition [2]: -0.92% | inhibition [3]: -0.18% | inhibition [4]: 0.64% | inhibition [5]: 2.27% | inhibition [6]: -0.23% | inhibition [7]: 2.18% | inhibition [8]: 1.88% | inhibition [9]: 2.6% | inhibition [10]: 0.4%
